Activity calls are given as the source filed them.
Columns and labels:
[1] = system: Wnt5a (protein binding on small-molecule microarray); test: Wnt5a binders on small-molecule microarray, primary screen, biophysical, 635/667 nm fluorescence (AID 1142); details: 635 nm fluorescence, higher = more signal;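 note: fluorescence read at 667 nm with signal to noise per printed feature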
[2] = cell viability in Huh7 cells, primary screen, cytotoxicity control for HCV replication inhibitor project, CellTiter-Glo luminescence, basal, 48 h (AID 1143); details: Huh7 HCV replicon, higher = more signal, called active from +8 up or from −8 down;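 note: Huh7 hepatoma cells carrying a hepatitis C replication reporter with no stimulus; test concentration not given here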
[3] = CREB reporter modulators without forskolin, primary screen, cell-based, PC12, CRE-LacZ reporter, unstimulated (AID 1145); details: no forskolin, luminescence, 4.5 h, higher = more signal, called active from +8 up or from −8 down
[4] = CREB reporter modulators under forskolin, primary screen, cell-based, PC12, CRE-LacZ reporter, forskolin-stimulated (AID 1146); details: luminescence, 4.5 h, higher = more signal, called active from +8 up or from −8 down;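 note: PC12 cells with 6xCRE LacZ reporter stimulated by forskolin 10 µM; beta-galactosidase reporter signal reflecting CREB driven transcription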
[5] = target: Streptavidin (Streptomyces avidinii) (UniProt P22629); test: streptavidin binders on small-molecule microarray, primary screen, artefact control for SMM compound annotation, biophysical, 635/667 nm fluorescence (AID 1147); details: streptavidin binding, higher = more signal;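 note: signal reflects streptavidin binding to arrayed compounds as a control protein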
[6] = small-molecule binders of probe aInhba, primary screen, biochemical, small-molecule microarray, 635/667 nm fluorescence (AID 1148); details: higher = more signal;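 note: score merges 667nm spot fluorescence with signal-to-noise for antibody binding to printed compounds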
Torsin-1A (Homo sapiens) [7] = target: Torsin-1A (Homo sapiens) (UniProt O14656); test: torsin A binders from cell lysate, primary screen, small-molecule microarray, wild-type, 635/667 nm (AID 1149); details: COS7 hTOR1A-WT lysate, 635 nm fluorescence, higher = more signal
Torsin-1A (Homo sapiens) [8] = target: Torsin-1A (Homo sapiens) (UniProt O14656); test: small-molecule binders of mutant TOR1A in lysate, primary screen, cell lysate, small-molecule microarray, COS7 lysate, 635/667 nm fluorescence (AID 1150); details: COS7 hTOR1A mutant lysate, 635 nm fluorescence, higher = more signal;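 note: score pools 667 nm emission and signal to noise measuring lysate protein binding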
[9] = system: Sonic hedgehog protein (Shh); test: small-molecule binders of Shh protein, primary screen, biochemical, small-molecule microarray, 635/667 nm fluorescence (AID 1151); details: small-molecule microarray binding, 635 nm fluorescence; higher = more signal;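 note: Shh protein binding to compounds spotted on small-molecule microarray slides; score combines spot fluorescence intensity with signal-to-noise across triplicate slides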

Torsin-1A (Homo sapiens), sequence (O14656 whole entry, looked up): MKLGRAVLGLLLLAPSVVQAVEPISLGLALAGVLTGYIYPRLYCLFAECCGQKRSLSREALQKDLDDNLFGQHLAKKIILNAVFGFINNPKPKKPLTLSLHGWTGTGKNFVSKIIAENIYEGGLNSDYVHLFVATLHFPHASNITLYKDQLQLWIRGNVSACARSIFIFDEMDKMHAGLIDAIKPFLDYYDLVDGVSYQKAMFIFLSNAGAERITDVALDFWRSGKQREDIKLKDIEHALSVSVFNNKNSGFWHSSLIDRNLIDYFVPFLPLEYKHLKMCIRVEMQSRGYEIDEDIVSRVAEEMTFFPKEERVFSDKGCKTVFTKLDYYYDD
Streptavidin (Streptomyces avidinii), sequence (P22629 whole entry, looked up): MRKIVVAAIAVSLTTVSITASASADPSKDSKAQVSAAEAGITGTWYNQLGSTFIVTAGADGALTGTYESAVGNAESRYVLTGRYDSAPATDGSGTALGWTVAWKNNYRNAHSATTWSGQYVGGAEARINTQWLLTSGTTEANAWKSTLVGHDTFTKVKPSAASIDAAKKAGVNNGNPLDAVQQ

SMILES | composite z-score [1] | z-score [2] | z-score [3] | z-score [4] | composite z-score [5] | composite z-score [6] | composite z-score (Torsin-1A (Homo sapiens) [7]) | composite z-score (Torsin-1A (Homo sapiens) [8]) | composite z-score [9]
C=C(COC)/C(=C/C[C@@H](OC(=O)c1ccncc1)c1ccc(OCCO)cc1)c1cc(C(=O)OC)ccc1OC | 0.147 | -2.43 (inactive) | 9.09 (active) | -2.02 (inactive) | 1.14 | 0.0212 | 1.06 | 0.838 | 0.811
C[N+](C)(C)CCCCNC(=O)[C@@H]1C[C@@H]2C(=O)N3CCC[C@H]3C(=O)N2[C@@H]1c1cccc(OCCO)c1 | 0.256 | -3.3 (inactive) | -0.671 (inactive) | -1.62 (inactive) | -0.315 | -0.128 | 0.725 | 1.03 | 1.84
O=C1OCC=C[C@H]2OC34C=CCN(Cc5ccccc5)C(=O)[C@H]3N(CCCCCO)C(=O)[C@@H]4[C@@H]12 (stereo partly specified) | -0.341 | -2.93 (inactive) | -0.354 (inactive) | -0.679 (inactive) | -1.62 | 0.0282 | -0.391 | -0.605 | -1.09
O=C1OCCC=C[C@H]2OC34C=CCN(Cc5ccccc5)C(=O)[C@H]3N(CCO)C(=O)[C@@H]4C12 (stereo partly specified) | -0.17 | -4.38 (inactive) | -0.899 (inactive) | -0.894 (inactive) | -0.88 | -0.285 | -0.42 | -0.261 | -0.127
CCCNC(=O)[C@@]1(Sc2ccc(C)cc2)CC(=O)N(Cc2ccccc2Cl)[C@@H]1c1ccc(CO)cc1 | 0.222 | -6.06 (inactive) | 0.443 (inactive) | -1.43 (inactive) | 0.124 | 0.0925 | 0.369 | 0.17 | 1.86
C=CC[C@@]1(C(=O)N2CCOCC2)N=C(c2ccc(OCCCO)cc2)O[C@@H]1c1ccccc1 | -0.0454 | -1.33 (inactive) | 0.437 (inactive) | -0.354 (inactive) | -0.0392 | -0.151 | 0.0827 | 1.2 | -0.571
CO[C@H]1COC(=O)[C@@H](C)COC(=O)[C@H](Cc2ccccc2)NC(=O)CC=C[C@H]1C | -0.0116 | -0.317 (inactive) | 0.432 (inactive) | -0.968 (inactive) | -0.666 | -0.0889 | 0.268 | 0.0916 | 1.85
CCOC(=O)C[C@H]1[C@H](OC(=O)c2cc3ccccc3oc2=O)[C@@H](NC(=O)c2ccc3ccccc3c2)c2cc(OCCCO)ccc2N1C(=O)c1ccc2ccccc2n1 | 0.338 | -0.574 (inactive) | 9.89 (active) | -2.03 (inactive) | 0.895 | 0.0497 | 0.419 | 0.268 | 0.43
CC(=O)NCCCC[C@@H]1NC(=O)[C@@H]2C[C@H](C(=O)NCCCCCCN(C)C)[C@H](c3ccc(O)cc3)N2C1=O | 0.336 | -0.849 (inactive) | 0.0043 (inactive) | -1.19 (inactive) | 1.24 | 0.982 | 1.49 | 1.52 | 1.43
CO[C@H]1O[C@H](CO)[C@@H](OC(=O)Nc2ccc(Oc3ccccc3)cc2)[C@H](OC(=O)Nc2ccccc2-c2ccccc2)[C@H]1OC(=O)Nc1ccccc1-c1ccccc1 | 0.595 | -6.08 (inactive) | -0.0017 (inactive) | -1.31 (inactive) | 1.25 | 0.268 | 0.445 | 0.517 | 1.24
O=C1c2ccccc2[C@](Cc2ccccc2I)(C(=O)NCC(F)(F)F)[C@H](c2ccc(CO)cc2)N1Cc1ccccc1C(F)(F)F | 0.12 | -0.254 (inactive) | -0.438 (inactive) | -0.112 (inactive) | 0.59 | -0.268 | 0.305 | 0.245 | 0.137
CO[C@H]1COC(=O)[C@@H](C)NC(=O)CC=C[C@@H](C)[C@H](OC)COC(=O)CC=C[C@@H]1C | 0.0227 | -2.38 (inactive) | -0.747 (inactive) | -1.2 (inactive) | 0.0569 | -0.39 | 1.45 | 1.69 | 2.21
COc1ccc(CCNC(=O)[C@@]2(c3ccc([N+](=O)[O-])cc3)CC(=O)N(C(C)C)[C@@H]2c2ccc(CO)cc2)cc1 | -0.326 | -3.13 (inactive) | 0.0909 (inactive) | -1.25 (inactive) | -0.698 | -0.255 | -1.09 | -0.87 | -0.775
CO[C@H]1COC(=O)[C@H](CCSC)NC(=O)CC=C[C@@H](C)COC(=O)[C@@H](OCc2ccccc2)C=C[C@@H]1C | 0.156 | 0.111 (inactive) | -0.0223 (inactive) | -0.48 (inactive) | -0.154 | -0.0762 | 2.88 | 2.85 | 1.93
C[C@H]1NC(=O)[C@@H](C)NC(=O)[C@@]23C(=O)N[C@@H](Cc4ccccc4)C2[C@H](C)[C@@]2(C)O[C@H]2C3/C=C/C/C=C\CNC1=O (stereo partly specified) | 0.0845 | -0.333 (inactive) | 3.4 (inactive) | -1.32 (inactive) | -0.594 | -0.128 | 0.153 | -0.354 | 0.651
O=C(CS)NCCCCCNC(=O)[C@H]1C[C@H]2C(=O)N3CCC[C@H]3C(=O)N2[C@H]1c1ccc(O)cc1 | 0.143 | -0.564 (inactive) | -0.528 (inactive) | -1.59 (inactive) | -1.13 | -0.024 | -0.159 | 0.0883 | 1.63
CO[C@@H]1COC(=O)[C@H](COCc2ccccc2)NC(=O)CC=C[C@@H](C)[C@H](OC)COC(=O)[C@H](COCc2ccccc2)NC(=O)CC=C[C@H]1C | 0.0648 | -0.853 (inactive) | 0.336 (inactive) | -0.401 (inactive) | -0.405 | -0.2 | 0.692 | 0.209 | 0.839
O=C(O)[C@@H]1Cc2c([nH]c3ccccc23)[C@@H](c2ccccc2)N1 | 0.019 | -0.691 (inactive) | 0.109 (inactive) | -1.69 (inactive) | 0.29 | -0.164 | 0.589 | 0.409 | 0.371
CCN1C(C)=C(C(=O)OC)[C@@H](c2ccccc2)N2C(=O)[C@](O)(C(=O)OC)[C@@H](c3ccccc3)C(C(=O)c3ccccc3)=C12 | 0.271 | -1.49 (inactive) | 1.55 (inactive) | 0.214 (inactive) | 0.0306 | -0.0552 | 0.5 | 0.269 | 0.473
COc1cccc([C@@H]2[C@@H](C)CC[C@H]3C(=O)N4[C@H](c5cccc(OC)c5)[C@@H](C)CC[C@H]4C(=O)N23)c1 | 0.0508 | -1.88 (inactive) | 1.38 (inactive) | -1.18 (inactive) | 0.258 | 0.054 | 0.504 | 0.824 | 0.944
COCCOC(=O)N1C(=O)[C@@]2(c3cc(C#CC4(O)CCCCCC4)ccc31)[C@H](C(=O)N1CCCCCCC1)[C@H]1C(=O)O[C@H](c3ccccc3)[C@H](c3ccccc3)N1[C@@H]2c1ccc(O)cc1 | 0.464 | -4.34 (inactive) | -0.211 (inactive) | -1.68 (inactive) | 1.16 | 1.01 | 1.27 | 0.889 | 1.68
COC(=O)C[C@H]1O[C@]2(C(=O)N(C)c3ccccc32)[C@@H](C)[C@@H]1[Si](C)(C)c1ccc(OC)cc1 | 0.259 | -4.23 (inactive) | 2.23 (inactive) | -1.58 (inactive) | 0.781 | 0.138 | 0.639 | 0.236 | 0.661
C=CCC(OC(C)=O)[C@@H]1[C@@H](N(Cc2cc3ccccc3o2)C(=O)c2ccc(C)cc2)c2cc(OCCCO)ccc2N1C(=O)c1ccc2ccccc2n1 (stereo partly specified) | -0.0502 | -0.17 (inactive) | 5.44 (inactive) | -0.273 (inactive) | 0.184 | -0.0266 | 0.369 | -0.368 | 0.609
CCCC[C@H]1OB(O)C[C@H]2C1=C(COC)C[C@H]1C(=O)N(Cc3ccccc3)C(=O)[C@H]12 | 0.192 | -0.273 (inactive) | 0.307 (inactive) | -1.76 (inactive) | -0.098 | 0.124 | -0.0377 | 0.37 | 0.329

Reference: PubChem BioAssay
